{
  "source": "PubChem BioAssay AID1645855",
  "about": "(Buhrlage Lab, Dana-Farber Cancer Institute and Novartis …, 2021)",
  "note": "About 3,100 (6.6%) of roughly 47,000 compounds were called active. This excerpt belongs to a sample that is enriched for actives. A number with no mark means an inactive call. Cut-off read from the data, not from the text of the source: active = inhibition above about 30%; inactive = the rest.",
  "data": [
    {"biological_target": "Ubiquitin carboxyl-terminal hydrolase 17-like protein 5 (Homo sapiens) (UniProt A8MUK1)", "sequence (A8MUK1 whole entry, looked up)": "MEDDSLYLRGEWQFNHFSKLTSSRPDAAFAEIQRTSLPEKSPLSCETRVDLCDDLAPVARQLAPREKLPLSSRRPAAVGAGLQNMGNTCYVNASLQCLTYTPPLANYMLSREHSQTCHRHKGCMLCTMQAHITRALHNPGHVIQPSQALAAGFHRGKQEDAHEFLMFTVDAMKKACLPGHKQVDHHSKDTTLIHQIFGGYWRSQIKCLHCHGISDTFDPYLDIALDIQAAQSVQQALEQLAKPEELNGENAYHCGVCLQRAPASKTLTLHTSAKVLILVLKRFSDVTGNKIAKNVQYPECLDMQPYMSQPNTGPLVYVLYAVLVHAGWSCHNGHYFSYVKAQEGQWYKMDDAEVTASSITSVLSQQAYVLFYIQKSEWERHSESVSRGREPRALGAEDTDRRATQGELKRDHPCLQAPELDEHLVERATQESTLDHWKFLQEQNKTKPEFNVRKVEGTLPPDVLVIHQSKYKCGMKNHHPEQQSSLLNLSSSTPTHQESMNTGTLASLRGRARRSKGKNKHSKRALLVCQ", "experiment": "blocks human USP17 ubiquitin-rhodamine cleavage (AID 1645855)", "conditions": "purified USP17, Ub-rhodamine cleavage fluorescence, 3 h; at 50 µM; stronger effect = higher value", "values": [
      {"molecule": "COc1cc2c(c(OC)c1OC)-c1ccc(NCCc3ccc(S(N)(=O)=O)cc3)c(=O)cc1[C@@H](NC(C)=O)CC2", "inhibition": "-68.9%"},
      {"molecule": "CC(=O)O[C@H]1C[C@@]23COC(=O)/C=C(\\C)CCOC(=O)/C=C/C=C\\C(=O)O[C@@H]4C[C@@H](O[C@@H]2C=C1C)[C@@]1(CO1)[C@]43C", "inhibition": "-0.539%"},
      {"molecule": "CC(=O)Nc1ccc(-n2cnc(C(=O)NCc3ccc(C)cc3)c2)nc1", "inhibition": "64.2% (active)"},
      {"molecule": "CCOc1ccc2[nH]c3c(=O)n(Cc4cccnc4)cnc3c2c1", "inhibition": "25.4%"},
      {"molecule": "c1cc2c(cc1-c1nn[nH]n1)OCO2", "inhibition": "-14.4%"},
      {"molecule": "CCN1CCN(C(=O)c2cccn2Cc2noc(-c3ccc(C)cc3)n2)CC1", "inhibition": "-1.85%"},
      {"molecule": "Cc1ccc(NC(=O)C2CCCN(c3ncnc4onc(C)c34)C2)nc1", "note": "(centres undefined)", "inhibition": "0.0336%"},
      {"molecule": "COc1ccccc1CC(=O)N1C[C@@H]2C[C@H]1C[C@@H]2NC(=O)c1ccccc1", "inhibition": "15.2%"},
      {"molecule": "CC(=O)N1CCc2cc(S(=O)(=O)Nc3ccccc3N3CCN(C)CC3)ccc21", "inhibition": "-8.21%"},
      {"molecule": "Cc1cc(=O)oc2c(C)c(OC(C)C(=O)NCc3ccncc3)ccc12", "note": "(centres undefined)", "inhibition": "-11.3%"},
      {"molecule": "CCCCn1c(=O)[nH]c2cc(-c3nc(-c4ccccn4)no3)ccc2c1=O", "inhibition": "-20.4%"},
      {"molecule": "Cc1ccc(NCc2cc3c(C)nn(-c4ccccc4)c3[nH]c2=O)cc1C", "inhibition": "-32.1%"},
      {"molecule": "O=C(Cn1c(-c2nc(-c3ccc(F)cc3)no2)cccc1=O)N1CCCC1", "inhibition": "33% (active)"},
      {"molecule": "O=C(Cc1ccc(F)cc1)Nc1ccccc1Cc1ccccc1", "inhibition": "27.4%"},
      {"molecule": "CCN1CCN(C2=Nc3c(Cl)cc(Cl)c4cccc2c34)CC1", "inhibition": "-158%"},
      {"molecule": "COc1ccc(S(=O)(=O)N2CC(C(=O)NC3CCCCC3)C3(CCOCC3)C2)cc1", "note": "(centres undefined)", "inhibition": "0.196%"},
      {"molecule": "COc1cccc(CNC(=O)c2ccc(-c3cncnc3)nc2)c1", "inhibition": "-9.04%"},
      {"molecule": "CCN1[C@H]2CCN(C(=O)C3(C#N)CC3)CC[C@@H]2Oc2ccccc2S1(=O)=O", "inhibition": "-12.7%"},
      {"molecule": "Cc1cc(C)c2nc3c(cc2c1)CN(Cc1ccco1)C(=O)O3", "inhibition": "51.9% (active)"},
      {"molecule": "O=C(CN1C(=O)C2CCCC2=Nc2ccccc21)Nc1ccc(F)cc1F", "note": "(centres undefined)", "inhibition": "59.2% (active)"},
      {"molecule": "O=C(COc1cccc2ccc(N3CCC(Cc4ccccc4)CC3)nc12)NCc1ccc(F)cc1", "inhibition": "35.1% (active)"},
      {"molecule": "COCCNC(=O)C1c2ccccc2C(=O)N(C2CCCC2)C12CCCCC2", "note": "(centres undefined)", "inhibition": "-1.76%"},
      {"molecule": "CC(C)Cc1nc2sc3c(NCc4ccco4)ncnc3c2c2c1CCC2", "inhibition": "43.3% (active)"},
      {"molecule": "CC(C)n1cnc(-c2cc(C(=O)NC3CC3)c3ccccn23)c1", "inhibition": "-51.2%"},
      {"molecule": "O=C1NCCCCC1NS(=O)(=O)c1ccc2c(c1)CCO2", "note": "(centres undefined)", "inhibition": "2.39%"},
      {"molecule": "Cc1ccccc1CNC(=O)c1sc2ncnc(N3CCCC3)c2c1C", "inhibition": "-0.361%"},
      {"molecule": "NC(=O)c1ccccc1NC(=O)C1CN(c2nc3c(F)cccc3s2)C1", "inhibition": "31% (active)"},
      {"molecule": "Cc1noc(C)c1CC(=O)Nc1cccc(-c2nc3ccccc3[nH]2)c1", "inhibition": "0.008%"},
      {"molecule": "Cc1ccc2c(c1)C(=O)NCC1(CCN(C(=O)c3cscn3)CC1)O2", "inhibition": "0.0795%"},
      {"molecule": "CC(=O)c1ccc(NC(=O)C(C)Sc2nnc(COc3ccc(C)cc3)n2Cc2ccccc2)cc1", "note": "(centres undefined)", "inhibition": "7.66%"},
      {"molecule": "CCC(=O)c1ccc(OCC(=O)Nc2ccc3c(c2)CCC3)cc1", "inhibition": "4.25%"},
      {"molecule": "Cc1ccc(CNC(=O)CC(c2ccccc2)c2ccccc2)cc1", "inhibition": "24.3%"},
      {"molecule": "CC(C)(C)C(=O)OCc1noc(-c2ccccc2)n1", "inhibition": "16.8%"},
      {"molecule": "COc1ccc(-c2cc(C(=O)Nc3cccc(C)c3C)c3ccccc3n2)cc1OC", "inhibition": "-1.61%"},
      {"molecule": "O=C(c1ncccn1)N1CCCC1c1ncc(Cc2ccccc2Cl)o1", "note": "(centres undefined)", "inhibition": "0.408%"},
      {"molecule": "COC(=O)c1ccc(NC(=O)CSc2nnc(C(C)Oc3ccccc3)n2C)cc1", "note": "(centres undefined)", "inhibition": "5.22%"},
      {"molecule": "COc1ccc(NC(=O)c2sc(N3CCOCC3)nc2-c2ccccc2)c(OC)c1", "inhibition": "52.7% (active)"},
      {"molecule": "Cn1c(=O)c2c(nc(N3CCN(C(=O)c4ccco4)CC3)n2CCSc2nc3ccccc3s2)n(C)c1=O", "inhibition": "0.301%"},
      {"molecule": "COc1cccc(-c2nnc(-c3ccccc3NS(=O)(=O)c3ccc(C)cc3)o2)c1", "inhibition": "15.5%"},
      {"molecule": "O=C(c1sc2cnccc2c1-n1cccc1)N1CCc2ccccc2C1", "inhibition": "8.13%"},
      {"molecule": "Cc1ccc(C(=O)N(Cc2cc(=O)[nH]c3ccccc23)C(C)C)cc1F", "inhibition": "0.00655%"},
      {"molecule": "N#Cc1ccc(Oc2ncnc3ccccc23)cc1", "inhibition": "4.86%"},
      {"molecule": "COc1cc(C(=O)Nc2ccc(-c3nc4cnccc4o3)cc2)cc(OC)c1OC", "inhibition": "-3.38%"},
      {"molecule": "CCOc1ccc2nc(NC(=O)CN3CCC(C(N)=O)CC3)sc2c1", "inhibition": "-0.089%"},
      {"molecule": "COc1cccc(NC(=O)COC(=O)c2ccc(OC)c(S(=O)(=O)Nc3cc(Cl)c(OC)cc3OC)c2)c1", "inhibition": "3.55%"},
      {"molecule": "COc1cccc(CCNC(=O)Cc2cc(-c3ccc(C)cc3)on2)c1", "inhibition": "-2.69%"},
      {"molecule": "c1ccc(Nc2cc(CC3CCN(Cc4cnc[nH]4)CC3)ncn2)nc1", "inhibition": "-12.1%"},
      {"molecule": "Cc1cccc(C)c1NS(=O)(=O)c1ccc(N2CCCC2=O)cc1", "inhibition": "-8.71%"},
      {"molecule": "COC(=O)c1cccc(N(C(=O)c2cnccn2)C(C(=O)NC2CCCCC2)c2ccc(OC)c(OC)c2)c1", "note": "(centres undefined)", "inhibition": "-9.26%"},
      {"molecule": "COc1ccc(-c2noc(CN(C3CCCCC3)S(=O)(=O)c3ccc(OC)cc3)n2)cc1", "inhibition": "4.09%"},
      {"molecule": "O=C(Cn1cnc2ccccc21)N1CCCc2ccccc21", "inhibition": "-1.89%"},
      {"molecule": "O=C1CN(C(=O)c2cccc3ccccc23)C(c2ccc(F)cc2)c2cc(Br)ccc2N1", "note": "(centres undefined)", "inhibition": "2.94%"},
      {"molecule": "COc1cccc(-n2nnc(-c3nnc(-c4ccccc4)o3)c2C)c1", "inhibition": "54.7% (active)"},
      {"molecule": "C/C=C(\\Cl)C1=CC(=O)[C@]23C[C@H]2[C@@]2(C)CO[C@@]1(O)[C@@]3(O)O2", "inhibition": "68.6% (active)"},
      {"molecule": "O=c1c2ccccc2c(-c2nc(-c3ccncc3)no2)cn1-c1ccc(F)cc1", "inhibition": "37.7% (active)"},
      {"molecule": "COc1cccc(CC2(NC(=O)c3ccccc3)N=C3C=CC=CN3C2=O)c1OC", "note": "(centres undefined)", "inhibition": "16.5%"},
      {"molecule": "Cc1ccc2nc(CCC(=O)NCc3ccc(F)cc3F)n(C)c(=O)c2c1", "inhibition": "10.9%"},
      {"molecule": "COC(=O)c1cccc(Oc2nc(OC)nc(OC)n2)c1", "inhibition": "-1.33%"},
      {"molecule": "COCCN(CCOC)S(=O)(=O)c1ccc(C(=O)Nc2sccc2C(N)=O)cc1", "inhibition": "7.55%"}
    ]}
  ]
}
